For one assay, the target named is Albumin (Bos taurus) (UniProt P02769). The assay can be described thus: compounds binding labelled BSA control protein – biochemical, small-molecule microarray, Alexa647 label, 635/667 nm fluorescence, artefact control for SMM control protein annotation, profiling panel (AID 1118).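 Further: score merges 667 nm emission intensity and signal-to-noise per printed compound spot.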 Conditions: BSA-A647 binding, fluorescence 635 nm, higher = more signal.
Assay [1] is described as follows: probe aXIP binding to arrayed compounds – biochemical, NeuroSMM set, 635/667 nm fluorescence, primary screen (AID 1119).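 Further: probe is the protein aXip251-270 applied at 1 µg/mL to compound-printed slides; binding of probe to printed compounds measured as 667 nm fluorescence plus signal to noise.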 Conditions: small-molecule microarray, higher = more signal, called active from +8 up or from −8 down.
A short description of assay [2]: probe aNOTCH3 binding on compound microarray – biochemical, small-molecule microarray, 635/667 nm fluorescence, primary screen (AID 1120).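 Further: probe is a biotin-tagged antibody raised against NOTCH3 rather than NOTCH3 protein; score merges spot fluorescence near 667 nm with spot signal to noise.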 Conditions: higher = more signal.
A short description of assay [3]: probe aNOTCH2 binding on compound microarray – biochemical, small-molecule microarray, 635/667 nm fluorescence, primary screen (AID 1121).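 Further: score merges feature fluorescence read at 667 nm with its signal to noise.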 Conditions: higher = more signal.
Assay [4] has as its target Carbonic anhydrase 2 (Homo sapiens) (UniProt P00918). Put plainly: compounds binding carbonic anhydrase 2 – biochemical, small-molecule microarray, Alexa647-labelled CAII, profiling panel (AID 1122). To be noted: CAII-A647 binding fluorescence, higher = more signal.
Assay [5] in a line: COS7 lysate on small-molecule microarray, probe aHis, 635 nm (AID 1123).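 Further: z-score combines 667nm fluorescence intensity with signal-to-noise per printed compound spot.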 To be noted: COS7 cell lysate, fluorescence, higher = more signal.
The nature of assay [6]: probe aLAP1 signal on lysate-treated microarray – cell lysate, small-molecule microarray, COS7 lysate, primary screen (AID 1124).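 Further: lysate comes from COS7 cells expressing LAP1 and is applied at 0.3 µg/mL; score merges spot fluorescence near 667 nm with signal-to-noise over triplicate slides.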 To be noted: probe aLAP1, fluorescence, higher = more signal.
For the next assay, the system named is Sam68 (KHDRBS1). The assay can be described thus: compounds binding KHDRBS1 protein – biochemical, small-molecule microarray, 635 nm fluorescence, primary screen (AID 1125).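 Further: score merges 667 nm channel intensity with signal to noise over triplicate slides.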 Conditions: higher = more signal.
Assay [7] relates to Chordin-like protein 2 (CHRDL2). The assay can be described thus: compounds binding chordin-like 2 – biochemical, small-molecule microarray, 635 nm fluorescence, primary screen (AID 1126).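 Further: printed compound slides probed with Chrdl2 protein at 4 µg/mL for 1 h at 4 C; score merges 667 nm emission intensity with signal to noise over three replicate slides.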 To be noted: fluorescence 635 nm, higher = more signal.
The target in assay [8] is Concanavalin-A (Canavalia ensiformis) (UniProt P02866). The assay can be described thus: compounds binding concanavalin A lectin – biochemical, small-molecule microarray, Alexa647 label, 635 nm, artefact control for SMM control protein annotation, primary screen (AID 1127).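 Further: z combines 667 nm emission intensity with signal-to-noise across three replicate slides.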 To be noted: ConA-A647 binding fluorescence, higher = more signal.

Active and inactive are the calls of the source.

Albumin (Bos taurus), sequence (P02769 whole entry, looked up): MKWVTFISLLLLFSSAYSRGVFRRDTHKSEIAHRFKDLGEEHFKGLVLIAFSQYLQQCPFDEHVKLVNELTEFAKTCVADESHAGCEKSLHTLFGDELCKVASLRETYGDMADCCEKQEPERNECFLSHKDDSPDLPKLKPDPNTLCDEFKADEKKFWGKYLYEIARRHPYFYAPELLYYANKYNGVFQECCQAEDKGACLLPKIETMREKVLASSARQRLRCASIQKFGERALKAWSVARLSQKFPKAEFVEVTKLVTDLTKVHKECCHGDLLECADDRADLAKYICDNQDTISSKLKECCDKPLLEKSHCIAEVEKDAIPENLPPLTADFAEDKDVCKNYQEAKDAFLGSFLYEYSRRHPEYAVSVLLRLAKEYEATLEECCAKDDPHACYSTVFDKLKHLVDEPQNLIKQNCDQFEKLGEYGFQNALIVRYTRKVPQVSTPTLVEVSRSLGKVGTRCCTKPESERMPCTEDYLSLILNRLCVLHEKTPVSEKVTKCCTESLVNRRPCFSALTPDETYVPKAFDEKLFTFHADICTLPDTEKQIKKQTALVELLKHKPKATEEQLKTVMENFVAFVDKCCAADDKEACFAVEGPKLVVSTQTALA
Concanavalin-A (Canavalia ensiformis), sequence (P02866 whole entry, looked up): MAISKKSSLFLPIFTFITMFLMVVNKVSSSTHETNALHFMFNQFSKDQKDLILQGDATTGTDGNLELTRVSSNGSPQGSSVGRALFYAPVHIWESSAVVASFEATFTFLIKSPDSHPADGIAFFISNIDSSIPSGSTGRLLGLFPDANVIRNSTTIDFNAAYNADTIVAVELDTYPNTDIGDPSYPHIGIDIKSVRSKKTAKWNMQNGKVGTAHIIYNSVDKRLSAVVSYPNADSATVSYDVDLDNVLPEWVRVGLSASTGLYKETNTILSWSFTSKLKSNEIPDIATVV

As for `C#CCN(Cc1ccccc1Br)[C@H](/C=C/c1ccccc1)[C@@H](O)Cc1ccccc1`, the composite z-score with Albumin (Bos taurus) was -0.33; in assay [2], -0.226; in [3], -0.167; in [4], -0.128; in assay [5] it was 0.222; in [6], 0.163. Besides, the composite z-score in the assay on Sam68 (KHDRBS1) was 0.446; in [7], 0.129; in assay [8], -1.01. Moreover, the composite Z-score in assay [1] was 0.258 (inactive).

Regarding `CC(c1ccccc1)C(O)C1C=CC2C(=O)N(C)C(=O)C2N1Nc1ccccc1` (stereo not given), the composite z-score in the assay with Albumin (Bos taurus) is 0.921; in [2], 0.5; in [3] it was -0.0067; in [4] it was 0.601; in assay [5], 2.5; in assay [6], 0.406. For the same compound, the composite z-score in the assay on Sam68 (KHDRBS1) is 1.31; in assay [7], -0.826; in [8], 1.21. The composite Z-score in assay [1] is 0.318 (inactive).

For `CO[C@H]1O[C@H](CO)[C@@H](OC(=O)Nc2ccccc2)[C@H](OC(=O)c2cc3ccccc3[nH]2)[C@H]1OC(=O)c1cc2ccccc2[nH]1`, the composite z-score is 0.124 with Albumin (Bos taurus); -0.0368 in [2]; -0.0166 in assay [3]; 0.793 in assay [4]; 0.68 in assay [5]; 0.94 in [6]. For the same compound, the composite z-score with Sam68 (KHDRBS1) worked out at 0.396; in [7] it was 0.132; in [8] it was 0.282. The composite Z-score in [1] was 1.12 (inactive).

For the compound `CC(C)N1C(=O)C[C@@](C(=O)O)(c2ccc([N+](=O)[O-])cc2)[C@H]1c1ccc(CO)cc1`, the composite z-score was -0.795 in the assay with Albumin (Bos taurus); -0.0947 in assay [2]; -0.0586 in [3]; 0.754 in assay [4]; 1.52 in assay [5]; 0.0273 in assay [6]. Besides, the composite z-score was 0.69 in the assay on Sam68 (KHDRBS1), -1.25 in assay [7] and 0.279 in assay [8]. For the same compound, the composite Z-score in [1] is 0.589 (inactive).

Regarding `C=CC[C@]1(C(=O)N2CCCCC2)N=C(c2ccc(OCCCO)cc2)O[C@H]1c1ccccc1CN=[N+]=[N-]`, the composite z-score in the assay with Albumin (Bos taurus) is 0.472; in assay [2], 0.405; in assay [3], -0.147; in assay [4], 0.69; in [5], 2.31; in assay [6], 0.817. Besides, the results for the composite z-score (in the assay on Sam68 (KHDRBS1); in assay [7]; in assay [8]) were 1.3, -0.406 and 1.1, respectively. Also, the composite Z-score in assay [1] was 0.256 (inactive).

In the case of `Cc1ccc(S[C@]2(C(=O)NCC(F)(F)F)CC(=O)N(Cc3cc(C(F)(F)F)cc(C(F)(F)F)c3)[C@@H]2c2ccc(CO)cc2I)cc1`, the composite z-score with Albumin (Bos taurus) is 0.803; in assay [2], -0.291; in assay [3], -0.164; in assay [4] it was 0.14; in [5], 0.869; in [6], -0.0008. Also, the composite z-score was -1.47 with Sam68 (KHDRBS1), -1.54 in assay [7] and -0.41 in assay [8]. For the same compound, in assay [1], the composite Z-score was 0.439 (inactive).

On to `COc1ccc([Si](C)(C)[C@@H]2[C@@H](CCO)O[C@]3(C(=O)N(Cc4cccc(NC(=O)[C@H](C)O)c4)c4ccccc43)[C@H]2C)cc1`, for which the composite z-score with Albumin (Bos taurus) was 0.6; in [2], -0.147; in assay [3], -0.0984; in assay [4], 0.51; in [5], 1.61; in [6], 0.523. The composite z-score in the assay on Sam68 (KHDRBS1) is 1.31; in assay [7], -0.083; in assay [8], 1.01. For the same compound, the composite Z-score in assay [1] was 0.234 (inactive).

Consider `C=CCOC(=O)[C@@H]1[C@H]2C(=O)O[C@H](c3ccccc3)[C@H](c3ccccc3)N2[C@H](c2ccc(OCCOC(=O)[C@@H]3C[C@@H]4C(=O)N[C@@H](CCCC[N+](C)(C)C)C(=O)N4[C@@H]3c3ccc(O)cc3)cc2)[C@@]12C(=O)Nc1ccc(I)cc12`, for which the composite z-score was 0.118 with Albumin (Bos taurus); 0.0282 in assay [2]; -0.084 in [3]; 0.473 in [4]; 1.92 in assay [5]; 0.417 in assay [6]. Besides, the composite z-score with Sam68 (KHDRBS1) was determined as 1.29; in assay [7], 0.841; in [8] it was 0.756. In addition, in assay [1], the composite Z-score was -0.0092 (inactive).

As for `CC[C@@H]1C=C(C(=O)O)[C@H](c2ccc(C#N)cc2)N1S(=O)(=O)c1ccc(C)cc1`, the composite z-score was 0.173 with Albumin (Bos taurus); -0.0077 in assay [2]; -0.046 in assay [3]; 0.838 in assay [4]; 3.03 in [5]; 1.44 in [6]. In addition, the composite z-score in the assay with Sam68 (KHDRBS1) is 1.09; in assay [7], -1.52; in [8] it was 0.91. Besides, the composite Z-score in assay [1] was 0.474 (inactive).

For the compound `COC(=O)[C@@]1(Cc2ccccc2)[C@H]2c3cc(C(=O)N4CCCC4)n(CCc4ccccn4)c3C[C@H]2CN1C(=O)c1ccccc1`, the composite z-score in the assay with Albumin (Bos taurus) came out at 1.06; in assay [2] it was 0.682; in assay [3], 0.133; in [4], 0.88; in assay [5] it was 3.46; in assay [6] it was 0.589. For the same compound, the composite z-score with Sam68 (KHDRBS1) was 0.761; in assay [7], -0.607; in [8], 0.606. For the same compound, in assay [1], the composite Z-score was -1.17 (inactive).

On to `C=CC[C@@]1(C(=O)NCCCOC)N=C(c2ccc(OCCCO)cc2)O[C@@H]1c1ccccc1`, for which the composite z-score with Albumin (Bos taurus) came to 0.8; in [2], 0.169; in assay [3] it was 0.0977; in assay [4], 0.597; in assay [5] it was 3.2; in assay [6], 0.601. Further, the composite z-score with Sam68 (KHDRBS1) is 0.316; in [7], -0.919; in assay [8], 0.174. Moreover, the composite Z-score in assay [1] is 0.604 (inactive).

With `CCCCC(CC)C(O)C1C=CC2C(=O)N(C)C(=O)C2N1Nc1ccccc1` (stereo not given), the composite z-score with Albumin (Bos taurus) was 0.928; in [2] it was 0.0934; in assay [3] it was -0.0804; in assay [4], 0.655; in assay [5], 1.99; in assay [6] it was 0.245. Further, the composite z-score with Sam68 (KHDRBS1) was 1.31; in [7], -0.113; in assay [8], 0.586. Also, the composite Z-score in assay [1] was 0.576 (inactive).

On to `CC(C)[Si](C#CCCCC#N)(O[C@H](c1ccccc1)c1cn(Cc2ccccc2)nn1)C(C)C`, for which the composite z-score was 0.728 in the assay with Albumin (Bos taurus); 0.123 in assay [2]; -0.174 in [3]; 0.249 in [4]; 0.691 in assay [5]; 0.272 in assay [6]. For the same compound, the composite z-score in the assay with Sam68 (KHDRBS1) stood at 1.16; in [7] it was 0.568; in [8] it was 0.536. Also, the composite Z-score in [1] was -0.535 (inactive).

For `COC(=O)C/C=C/C[C@]1(O)C(=O)N(C)c2ccccc21`, the composite z-score in the assay with Albumin (Bos taurus) was -0.475; in assay [2] it was 0.212; in assay [3], -0.099; in assay [4], 0.273; in [5], 0.401; in [6], 0.111. Also, the composite z-score with Sam68 (KHDRBS1) is 0.241; in assay [7] it was 0.934; in assay [8], -0.556. In addition, the composite Z-score in assay [1] is -0.571 (inactive).

Regarding `COc1cc2c(cc1O)C(C1CC1)N(C)CC2` (stereo not given), the composite z-score with Albumin (Bos taurus) was 0.789; in assay [2], -0.257; in assay [3], -0.19; in assay [4] it was 0.902; in [5], -0.374; in [6], -0.308. For the same compound, the composite z-score in the assay with Sam68 (KHDRBS1) is -0.758; in assay [7] it was -0.778; in assay [8], -1.91. Moreover, the composite Z-score in [1] was -0.519 (inactive).

On to `COCCCNC(=O)[C@@H]1c2ccccc2C(=O)N(C(C)C)[C@H]1c1ccc(CO)cc1`, for which the composite z-score in the assay with Albumin (Bos taurus) is 0.0913; in assay [2] it was 0.0577; in assay [3] it was -0.125; in [4], 0.25; in assay [5], -0.756; in assay [6], -0.366. Moreover, the composite z-score with Sam68 (KHDRBS1) is 0.0457; in [7], -0.0306; in [8] it was 0.856. Besides, in assay [1], the composite Z-score was 0.0178 (inactive).

Values taken from PubChem BioAssay.
